Among the data in PubChem BioAssay (EPA / NIEHS) are AC50 and outcome values, retold here.

Active and inactive are the calls of the source. How the source made its calls: active means hit-call score of the fitted dose curve at least 0.9, where 1 is the maximum; inactive means score below 0.9.

This experiment is described as follows: CCTE_Padilla_ZF_144hpf_TERATOSCORE: (Legacy) CCTE's 144 Hour Post-fertilization zebrafish Assay Teratoscore, Padilla Lab (AID 2283679).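 On AC50: teratogenicity score from eye scoring of death hatching and malformations at 144 hpf; higher score means more developmental defects relative to DMSO baseline.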 From the text: CCTE_Padilla_ZF_144hpf is a whole embryo, multiplexed assay. Zebrafish embryos were exposed to chemicals starting 6 hr post-fertilization for 5 days in 96-well plates. Developing larvae were examined microscopically daily for malformation and mortality.CCTE_Padilla_ZF_144hpf_TERATOSCORE is one of one assay component(s) measured or calculated from the CCTE_Padilla_ZF_144hpf assay. It is designed to make measurements of developmental malformations and mortality as detected with brightfield microscopy.Data from the assay component CCTE_Padilla_ZF_144hpf_TERATOSCORE was analyzed into 1 assay endpoint. This assay endpoint, CCTE_Padilla_ZF_144hpf_TERATOSCORE, was analyzed in the positive analysis fitting direction relative to DMSO as the negative control and baseline of activity. Using a type of morphological reporter, gain-of-signal activity can be used to understand changes in developmental defect as they relate to the whole embryo. To generalize the intended target to other relatable targets, this assay endpoint is annotated to the malformation intended target family, where the subfamily is total.
Zebrafish husbandry: Wild type adult zebrafish (Danio rerio; undefined outbred stock obtained from Aquatic Research Organisms, Hampton, NH, 03842) were housed in an AAALAC-approved animal facility at 28C with a 14:10 h light: dark cycle (lights on at 08:30 h). Adult fish (2-3 females per male; density = 15-20 adults per tank) were kept in one of several 9-liter (L) flow-through colony tanks (Aquaneering Inc., San Diego, CA). All adults in a colony tank were placed in a 2 L (static) breeding tank (Aquatic Habitats, Apopka, FL) one hour prior to light onset. Typically, adults from two to three colony tanks were mated on the same day. Two hours after light onset the adults were returned to the colony tank. All embryos were gathered from each breeder tank, pooled, and placed in a 28C water bath for 2 h, followed by two washes with 0.06% bleach (v/v) in 10% Hanks' Balanced Salt Solution (13.7 mM NaCl 0.54 mM KCl, 25 uM Na2HPO4, 130 uM CaCl2 100 um MgSO4 and 420 um NaHCO3,), hereafter referred to as Hanks' solution, for 5 min in order to remove any residual bacteria or fungi. Immediately following washing, the embryos were examined, and healthy embryos were separated from dead or unfertilized eggs and moved into fresh Hanks'. Single Concentration Study: The chemicals were arrayed on a 96-well stock plate, 80 chemicals per plate, 20 mM concentration of each, with 16 DMSO (vehicle) controls. The embryos were exposed to the chemicals (80 Mfinal concentration, renewed daily) by immersion from 0 dpf until 5 dpf. Eighty micromolar was chosen as the highest concentration for two reasons (1) because the stock solutions were prepared at 20 mM in 100% DMSO. On 6 dpf, each embryo/larva was assessed for viability, hatching status and malformations. There were 4 embryos per concentration per chemical (each embryo on a separate microtiter plate). […] Chemical exposures: Zebrafish embryos were exposed in 96-well plates. Briefly, on day 0, approximately 6-8 h after fertilization, zebrafish embryos (with chorions) were placed 1 embryo per well in Millipore Multiscreen Nylon mesh plates (catalog number MANMN4050, Millipore Corp, Bedford, MA) and exposed to nominal concentrations of the chemicals. In each well, 1 ul of the chemical in DMSO from the stock plate was diluted with 250 ul of 10% Hanks' solution; the final DMSO concentration was 0.4% (v/v) in all wells; vehicle controls receives DMSO only. Each plate was sealed with a non-adhesive material (Type A, BioRad, Hercules, CA), covered with a lid, and wrapped in Parafilm to minimize evaporation. All embryos and larvae were kept in a 26C incubator with a 14:10 h light-dark cycle (with lights on at 08:30 h and off at 22:30 h). […]
By AC50 is commonly meant the concentration giving half of the maximal activity seen. `c1ccc(C(O[C@@H]2CCCN(CCc3ccc4c(c3)OCO4)C2)c2ccccc2)cc1`: the AC50 is 2.1 µM (active).

As for `O=C1CN(N=Cc2ccc([N+](=O)[O-])o2)C(=O)N1`, the molecule was classed as inactive.

On to `CCCCCCCC1CCC(=O)O1` (stereo not drawn), for which the concentration at half-maximal activity (AC50) was 8.03 µM (active).

Turning to `OCC(CO)(CO)CO`, the result was inactive.

`COc1cc(C(C)C)c2c(c1)S(=O)(=O)N(COc1cc(=O)n3cccc(OCCN4CCCCC4)c3n1)C2=O`: the AC50 was 15.5 µM (active).

For `CCCc1ccccc1`, the result was inactive.

For the molecule `CCCCC(CC)C(=O)OCCOCCOCCOC(=O)C(CC)CCCC` (stereo not drawn), the AC50 is 4.5 µM (active).

For the molecule `CC(C)C(=O)Nc1ccc([N+](=O)[O-])c(C(F)(F)F)c1`, the AC50 is 14.2 µM (active).

In the case of `Cn1cc[nH]c1=S`, the result was inactive.

Regarding `NC(=O)N(O)[C@@H]1COc2cc(OCc3ccccc3)ccc21`, the result was inactive.

In the case of `C[C@@H](Oc1ccc(CNC(=O)c2cccnc2Oc2ccc3c(c2)OCO3)c(F)c1)C(=O)O`, the molecule was called inactive.

Turning to `CCCC(CCC)C(=O)O`, the AC50 is 78.7 µM (active).

Turning to `OCc1ccccc1`, the result was inactive.

For `CCN(CC)C(=S)SSC(=S)N(CC)CC`, the AC50 is 0.183 µM (active).

For `CCc1ccc(O)c(C(C)(C)C)c1`, the AC50 was 25.1 µM (active).

Regarding `CCCCCCCCCCCCCCCCOS(=O)(=O)O`, the AC50 is 7.7 µM (active).

`CC(C)c1nnc2ccc(-c3ocnc3-c3cc(F)ccc3F)cn12`: the AC50 is 61.9 µM (active).

Regarding `O=C(O)c1cccc(C[C@@H]2COc3ccc(OCc4nc5cc(F)ccc5s4)cc3[C@@H]2O)c1`, the AC50 was 0.463 µM (active).

With `COc1cc2c(c(OC)c1OC)-c1ccc(OC)c(=O)cc1[C@@H](NC(C)=O)CC2`, the concentration at half-maximal activity (AC50) is 61.5 µM (active).

With `C=CCc1cc(S(=O)(=O)c2ccc(O)c(CC=C)c2)ccc1O`, the AC50 was 60 µM (active).

Regarding `CCCCOC(=O)c1ccccc1`, the AC50 is 59.1 µM (active).

Regarding `CC[C@H](C)C(=O)O[C@H]1C[C@H](O)C=C2C=C[C@H](C)[C@H](CC[C@@H](O)C[C@@H](O)CC(=O)O)[C@H]21`, the molecule was classed as inactive.

For the molecule `O=c1[nH]cnc2c1ncn2[C@H]1CC[C@@H](CO)O1`, the outcome was inactive.
